From PubChem BioAssay AID651597 (National Center for Advancing Translational Sciences (NCATS), 2012) come the findings set out here.

SMILES strings stand for the structures. The whole screen tested about 1,100 compounds, of which about 390 (35%) were called active. Another 30% or so got no clear call; they are omitted. The call rests on the fitted dose curve; in most records, active means well fitted inhibition curve with a large enough effect; inconclusive means small, poorly fitted or top-dose-only effect; inactive means flat fitted curve, though single readings scatter. This is one part of the list.
On the % scale 0 is the no-effect control and ±100 the full control effect; potency means the concentration at half of the fitted maximal effect.

This experiment addresses Luciferin 4-monooxygenase (Photinus pyralis) (UniProt P08659). Briefly: qHTS of Nrf2 Activators: Hit Validation in Secondary FLuc Assay. Further: nearly all actives have a fitted effect of over 65% in size. The following applies: firefly luciferase inhibition counter-screen, luminescence; series mostly up to 57.5 µM; activity, negative = inhibition: at the top concentration. An excerpt:
Many diseases have some form of oxidative stress injury and ties to inflammation, causing a host of problems for the patient. The antioxidant response element (ARE) plays an important role in alleviating the harmful effects of oxidative stress. The antioxidant response element (ARE) is a transcriptional regulatory element involved in the activation of genes coding for a number of antioxidant proteins and detoxifying enzymes. These enzymes work in concert to protect tissues from oxidative insults and chemical toxicities in human hepatocytes and immune cells. The protective effects of ARE activation are primarily triggered through Nrf2 (NF-E2-related factor) binding to and activating AREs. It is known that Nrf2 controls the production of over 250 antioxidant and detoxification proteins (Hu et al., 2006), thereby protecting tissues by increasing cellular antioxidant content and suppressing inflammatory signaling pathways. The transcription factor Nrf2 is a central link between oxidative chemicals, such as phenolic antioxidants and electrophilic compounds, and the activation of ARE. Nrf2 levels are constitutively low as a consequence of its interaction with Keap1, which targets its degradation (Zipper and Mulcahy, 2002). Electrophiles react with key cysteine residues in Keap1, releasing Nrf2 and allowing its translocation to the nucleus. Once within the nucleus, Nrf2 complexes with coactivators such as p300, and binds to the AREs to induce gene transcription of cytoprotective enzymes, resulting in the prevention of toxicity. Activation of Nrf2 protects tissues by increasing cellular antioxidant content and suppressing inflammatory signaling pathways. Identifying novel and potent Nrf2 activators by using the AREc32 cell line to detect ARE activation by small molecules will lead to the identification and development of probes to study protective pathways in multiple tissues. These specific probes are essential to study the ARE pathway, and eventually to determine whether this pathway does activate genes that could protect against a host of diseases, including cardiovascular diseases, obesity, diabetes, Alzheimer's, and Parkinson's disease.
This project's aim is to identify novel and potent Nrf2 activators by using the AREc32 cell line to detect ARE activation by small molecules, which will lead to the identification and development of probes to study the ARE pathway. In this counter assay, we aim to identify false positive as identified from this primary assay using an FLuc assay with an inhibiting read-out.
NIH Chemical Genomics Center [NCGC]
NIH Molecular Libraries Probe Centers Network [MLPCN]
Assay Submitter (PI): Curtis Klaassen, University of Kansas Medical Center
Assess whether an activator in the primary assay potentially causes such activation by inhibitor-induced stabilization of the firefly luciferase reporter enzyme by determining whether it inhibits firefly luciferase in the presence of Km concentrations of its substrates (ATP and D-luciferin).
Background: qHTS replaces the single test concentration by a dilution series.
On to `O=C(Nc1cccc([N+](=O)[O-])c1)Nc1cccs1`, for which the Potency was 10.7 µM (active).
`Cc1ccc2nsnc2c1NC(=S)NC(=O)c1ccco1`: the “activity, negative = inhibition” value was -3.95% (inactive).
Regarding `Nc1ccc2c(c1)Cc1c(F)cccc1-2`, the Potency is 7.57 µM (active).
As for `Cn1c(=O)n(CCc2ccccc2)c(=O)c2c1nc1n2CCN1Cc1ccco1`, the “activity, negative = inhibition” value is -19.5% (inactive).
Take `N/C(=N\OC(=O)c1ccco1)c1cccc(Br)c1`: the Potency is 2.39 µM (active).
`Cc1cc(NC(=O)CC(C)(C)C)nc2c1c(=O)oc1ccccc12`: the “activity, negative = inhibition” value was -2.51% (inactive).
As for `Cc1ccc(C(=O)/C=C/c2ccc(-c3ccccc3[N+](=O)[O-])o2)cc1`, the Potency was 2.69 µM (active).
For `Cc1ccc(S(=O)(=O)C=CS(=O)(=O)c2ccc(C)cc2)cc1`, the Potency was 0.379 µM (active).
As to `Clc1nc(NCc2ccco2)nc(N2CCCCC2)n1`, the “activity, negative = inhibition” value is -3.37% (inactive).
Consider `O=C(/C=C/c1cccs1)c1ccco1`, for which the Potency is 9.53 µM (active).
For `Cc1cccc(NC(=S)NC(=O)c2cccs2)n1`, the Potency is 12 µM (active).
For the compound `O=C(Nc1ccc(Br)c(Cl)c1)c1ccco1`, the Potency was 5.36 µM (active).
Turning to `O=c1cc(-c2ccco2)nc(SCc2cccc(Cl)c2)[nH]1`, the “activity, negative = inhibition” value was -23.2% (inactive).
Take `O=C(C=Cc1ccco1)c1ccc2ccccc2c1`: the Potency is 0.239 µM (active).
On to `Cc1ccc(C)c(-c2nnc(NC(=O)c3ccc([N+](=O)[O-])o3)o2)c1`, for which the “activity, negative = inhibition” value is -24.8% (inactive).
Regarding `O=c1c(Cl)c(N/N=C/c2ccc(Cl)cc2)cnn1-c1ccccc1`, the Potency is 19 µM (active).
Regarding `CCN(CC)CCNC(=O)C(Cl)=C1C(Cl)=C(Cl)C(Cl)=C1Cl`, the “activity, negative = inhibition” value is -0.406% (inactive).
Still for that read-out and setting: to `Clc1cc(-c2ccccc2)nc(-c2ccccc2)n1` belongs 1.58% (inactive).
Take `Cc1csc(-c2ccc3cc(Cl)cc(Cl)c3n2)n1`: the Potency was 2.69 µM (active).
On to `O=C(NCc1ccco1)c1n[nH]c(=O)c2ccccc12`, for which the “activity, negative = inhibition” value is 7.6% (inactive).
Take `O=C(Nc1cnc2ccccc2c1)c1ccco1`: the Potency was 1.35 µM (active).
The same measure, in the same setting: to `O=C(Nc1nc(=O)c2ccccc2s1)c1ccccc1` belongs 1.07 µM (active).
Consider `O=C(Nc1ccccc1)c1nc[nH]c1C(=O)Nc1ccccc1F`, for which the “activity, negative = inhibition” value is -0.43% (inactive).
On the same count and under the same terms, to `Cc1ccccc1C(=O)Nc1nc2c(C)csc2c(=O)s1` belongs -24% (inactive).
As for `[O-][n+]1onc2c3cc(-c4ccccc4)nnc3ccc21`, the “activity, negative = inhibition” value is -23.4% (inactive).
As for `O=C(CC(=O)Nc1ccccc1[N+](=O)[O-])Nc1ccccc1[N+](=O)[O-]`, the “activity, negative = inhibition” value was 0.965% (inactive).
For the compound `Nc1c(C(=O)c2cccs2)oc2ccccc12`, the Potency was 9.53 µM (active).
With `O=C(C=Cc1ccccc1Cl)c1ccccc1`, the Potency is 0.953 µM (active).
With `Cc1sc(NC(=O)c2ccco2)c(CN2CCCCC2)c1C`, the “activity, negative = inhibition” value was -22.7% (inactive).
`O=C(CSc1nnc2c(n1)[nH]c1ccccc12)NCc1ccco1`: the Potency is 19 µM (active).
In the case of `O=C(Nc1ccc(N2CCN(C(=O)c3ccc(Cl)cc3)CC2)cc1)c1ccc([N+](=O)[O-])o1`, the “activity, negative = inhibition” value was -19.8% (inactive).
In the case of `CC1CCCCC1NC(=O)COC(=O)c1c2c(nc3ccccc13)/C(=C/c1ccco1)CC2` (stereo not given), the Potency is 4.78 µM (active).
In the case of `Fc1ccc2cc(-c3ccsc3)ncc2c1`, the Potency was 1.69 µM (active).
Consider `CN1CCCC1CCNc1ccc2c(=O)c3ccccc3oc2c1` (stereo not given), for which the Potency is 6.75 µM (active).
Take `O=C(NNC(=O)c1nc(Cl)ccc1Cl)c1ccc(F)cc1`: the “activity, negative = inhibition” value is -24.8% (inactive).
`CC(=O)Oc1ccc(-c2nc3c(C)cccc3c(=O)o2)cc1`: the “activity, negative = inhibition” value was -26.3% (inactive).
Regarding `CCn1c(=O)c([N+](=O)[O-])c(NCc2ccco2)c2ccccc21`, the “activity, negative = inhibition” value is 5.01% (inactive).
Same read-out and setting: to `CCc1cc2c(NCc3ccco3)ncnc2s1` belongs -4.96% (inactive).
`Cc1cc(C(=O)Nc2cc(Br)ccc2O)on1`: the “activity, negative = inhibition” value was -27.5% (inactive).
Turning to `Cc1cc(CNC(=O)c2cccc([N+](=O)[O-])c2)c2ccccc2n1`, the “activity, negative = inhibition” value was 9.05% (inactive).
Same read-out and setting: to `CC1CN(C(=O)/C=C/c2ccc([N+](=O)[O-])s2)CC(C)O1` (stereo not given) belongs 4.93% (inactive).
Turning to `Cc1ccc([N+](=O)[O-])cc1NC(=O)c1ccccc1`, the “activity, negative = inhibition” value is 5.55% (inactive).
On the same count and under the same terms, to `Fc1ccc(Nc2nc3ccccc3n3cnnc23)c(F)c1` belongs 6.09% (inactive).
Regarding `CCCCC1C(=O)N(c2ccccc2)N(c2ccc(O)cc2)C1=O` (stereo not given), the Potency is 10.7 µM (active).
As for `O=C(/C=C/c1ccc(-c2ccccc2[N+](=O)[O-])o1)c1ccc(Br)cc1`, the Potency was 6.01 µM (active).
For the compound `COC(CN(C(=O)CCl)C(C(=O)NC1CCCCC1)c1ccccc1C)OC` (stereo not given), the “activity, negative = inhibition” value is -0.975% (inactive).
In the case of `O=C(CN1CC(=O)Oc2ccccc21)OCC(=O)c1ccc(F)cc1`, the “activity, negative = inhibition” value is -0.826% (inactive).
Take `CCOC(=O)c1c(NC(=O)/C=C/c2ccc(C)o2)sc(C)c1C`: the Potency was 13.5 µM (active).
As for `CC(C)Nc1ccc(-c2nc(-c3ccco3)no2)cc1[N+](=O)[O-]`, the Potency was 0.213 µM (active).
For the compound `Clc1ccc(Br)cc1-c1nc(-c2ccncc2)no1`, the Potency was 8.49 µM (active).
Consider `C/C(=N\NC(=S)Nc1cccc(C)c1)c1ccco1`, for which the Potency was 7.57 µM (active).
Same read-out and setting: to `Cc1cc(Cl)cc2sc(NC(=O)c3ccco3)nc12` belongs 1.69 µM (active).
Take `O=[N+]([O-])c1cnc(Nc2ccc(Cl)cn2)c([N+](=O)[O-])c1`: the “activity, negative = inhibition” value was 1.13% (inactive).
As for `O=C(/C=C/c1ccccc1Cl)Nn1cnc2ccccc2c1=O`, the “activity, negative = inhibition” value was -25.3% (inactive).
With `Oc1ccc(Cl)cc1/C=C/c1ccc2cccc(O)c2n1`, the Potency is 9.53 µM (active).
